Laboratory results published in the supplement of paper PMC10338343.
± gives the standard deviation.

Each sequence was assayed on MILI (PIWIL2) piRISC loaded with L1MC piRNA (26 nt) (assay: pre-steady-state target cleavage rate (min^-1); guide: L1MC piRNA 5'p-UAACUAAAUACUAUGCAAGCUGUAGG; MIWI and MILI are mouse PIWI proteins and EfPiwi is from a freshwater sponge; tags in brackets are library labels; higher = faster piRNA-guided slicing of the target). Settings: auxiliary factor: 500 nM mouse GTSF1.
Method: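 Cleave-'n-Seq: a library of target RNAs (target site embedded in constant flanks, ACAGCATTCCGCGTTAGTGATATCCG... 5' flank; DNA-blocked outside the site) at 0.1 nM was incubated with 1 nM active mouse MILI or MIWI piRISC (synthetic 5'-monophosphorylated piRNA guide) with or without 500 nM mouse GTSF1 at 33 °C for 1 min to 16 h. Uncleaved targets were sequenced and normalised to non-target controls, and the pooled three trials were fitted to a burst-and-steady-state model to give the pre-steady-state cleavage rate (min^-1; k3 is constrained to at most 1e-4). Sequence is the target site only; target names encode pairing extent (gX:gY) and contiguous / 1-mismatch / 2-mismatch / bulge geometry. Fits with R² ≤ 0 are excluded.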
With UCCUGGAUGUCGUUGCCUAGUAUUUAGUUA the “pre-steady-state target cleavage rate” value was 0.0556 ± 0.0094.
UCCUCCUACAGCUUGCAUAGAUUUUAGAAA was tested, and the “pre-steady-state target cleavage rate” value was 0.0147 ± 0.0053.
With UCCUGGAUGUCGAACGAGAGUAUUUAGUUA the “pre-steady-state target cleavage rate” value was < 0.0001.
UCCUGGAUCAGCUUGCAUAGUAUUUACUUA was tested, and the “pre-steady-state target cleavage rate” value was 0.0636 ± 0.008.
For UCCUGGAACAGCUUGCAUAGUAUUUUAGUUA, the “pre-steady-state target cleavage rate” value was 0.241 ± 0.02.
In the case of UCCUGGAUGAGCUUGCAAAGUAUUUACAAA, the “pre-steady-state target cleavage rate” value is reported as 0.00757 ± 0.0048.
For UCCUGCUACAGCUUGCAUAGUAUAAUGUUA, the “pre-steady-state target cleavage rate” value was 0.166 ± 0.022.
In the case of UCCUCCUACAGCUUGCAUAGUAUUUUCAAA, the “pre-steady-state target cleavage rate” value is reported as 0.232 ± 0.044.
With UCCUGGAUGUCGAUGCAUUGUAUUUAGUUA the “pre-steady-state target cleavage rate” value was 0.0091 ± 0.0037.
For UCCUGGAUGUCCUUGCAUAGUAUCUUAGUUA, the “pre-steady-state target cleavage rate” value was 0.0833 ± 0.017.
For UCCUGGAUCAGCUUGCAUAGUACUUUAGUUA, the “pre-steady-state target cleavage rate” value was 0.14 ± 0.016.
For UCCUGGAACAGCUUGCAUAGUAUAUAGUUA, the “pre-steady-state target cleavage rate” value was 0.296 ± 0.029.
For UCCUGGAUGUCGUUCGCAUAGUAUUUAGUUA, the “pre-steady-state target cleavage rate” value was 0.101 ± 0.013.
With UCCUCCUACAGCUUCCAUAGUAUUUUGUUA the “pre-steady-state target cleavage rate” value was 0.0182 ± 0.0077.
In the case of UCCUGGAUGUGCUUGCUUACUAUUUAGUUA, the “pre-steady-state target cleavage rate” value is reported as 0.0117 ± 0.005.
For UCCUCCUACAGCUUGCUUAGUAUUUAGUUA, the “pre-steady-state target cleavage rate” value was 0.275 ± 0.015.
With UCCUGCUACAGCUUGCAUAGUAUAAAGUUA the “pre-steady-state target cleavage rate” value was 0.198 ± 0.025.
With UCCUGCUACAGCAUGCAAAGUAUUUAGUUA the “pre-steady-state target cleavage rate” value was 0.163 ± 0.015.
For “UCCUGGAACAGCUUGCAUAGUAUUUAGUUG [g2:g23:cont:t1G]”, the “pre-steady-state target cleavage rate” value was 0.252 ± 0.024.
For UCCUCUUACAGCUUGCAUAGUAUUUAGUUA, the “pre-steady-state target cleavage rate” value was 0.35 ± 0.015.
In the case of UCCUGGAUGAGCUUGCUAAGUAUUUAGUUA, the “pre-steady-state target cleavage rate” value is reported as 0.0294 ± 0.0061.
For UCCUGCUUCAGCUUGCAUAGUAUUUUGUUA, the “pre-steady-state target cleavage rate” value was 0.144 ± 0.025.
In the case of UCCUGGAUCAGGUUGCAUAGUAUAUAGUUA, the “pre-steady-state target cleavage rate” value is reported as 0.197 ± 0.017.

Same assay, conditions: auxiliary factor: none (no GTSF1)
UCCUGGAUGUCGUUGCCUAGUAUUUAGUUA was tested, and the “pre-steady-state target cleavage rate” value was 0.00949 ± 0.0028.
In the case of UCCUGGAUGUCGAACGAGAGUAUUUAGUUA, the “pre-steady-state target cleavage rate” value is reported as < 0.0001.
With UCCUGGAUCAGCUUGCAUAGUAUUUACUUA the “pre-steady-state target cleavage rate” value was 0.00403 ± 0.0024.
UCCUGGAACAGCUUGCAUAGUAUUUUAGUUA was tested, and the “pre-steady-state target cleavage rate” value was 0.0048 ± 0.0033.
In the case of UCCUGGAUGUCCUUGCAUAGUAUCUUAGUUA, the “pre-steady-state target cleavage rate” value is reported as 0.00566 ± 0.0029.
In the case of UCCUGGAUCAGCUUGCAUAGUACUUUAGUUA, the “pre-steady-state target cleavage rate” value is reported as 0.00672 ± 0.0027.
With UCCUGGAACAGCUUGCAUAGUAUAUAGUUA the “pre-steady-state target cleavage rate” value was 0.00847 ± 0.0025.
In the case of UCCUGGAUGUCGUUCGCAUAGUAUUUAGUUA, the “pre-steady-state target cleavage rate” value is reported as 0.00567 ± 0.0028.
In the case of UCCUGGAUGUGCUUGCUUACUAUUUAGUUA, the “pre-steady-state target cleavage rate” value is reported as 0.00477 ± 0.0024.
In the case of UCCUCCUACAGCUUGCUUAGUAUUUAGUUA, the “pre-steady-state target cleavage rate” value is reported as 0.00811 ± 0.0021.
With UCCUGCUACAGCUUGCAUAGUAUAAAGUUA the “pre-steady-state target cleavage rate” value was 0.00349 ± 0.0022.
UCCUGCUACAGCAUGCAAAGUAUUUAGUUA was tested, and the “pre-steady-state target cleavage rate” value was 0.00807 ± 0.0029.
“UCCUGGAACAGCUUGCAUAGUAUUUAGUUG [g2:g23:cont:t1G]” was tested, and the “pre-steady-state target cleavage rate” value was 0.00663 ± 0.0021.
With UCCUCUUACAGCUUGCAUAGUAUUUAGUUA the “pre-steady-state target cleavage rate” value was 0.00963 ± 0.0032.
With UCCUGGAUGAGCUUGCUAAGUAUUUAGUUA the “pre-steady-state target cleavage rate” value was 0.00602 ± 0.0023.
UCCUGCUUCAGCUUGCAUAGUAUUUUGUUA was tested, and the “pre-steady-state target cleavage rate” value was 0.00322 ± 0.0024.
For UCCUGGAUCAGGUUGCAUAGUAUAUAGUUA, the “pre-steady-state target cleavage rate” value was 0.00574 ± 0.0022.
